Reference: the supplement of paper PMC6555819

Columns and labels:
Experiment in all cases: PBM binding z-score (relative to random genomic background probes); higher = stronger binding; sequences stand for … in GC…GCGATTGACAGCGTAGAATGAAGG
[1] = test system: FXR:RXRa (NR concentration 270 nM, RXRa partner concentration 90 nM)
Outline: (§1)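 Binding z-scores were set against random background probes. The data came from custom Agilent 4×180K protein-binding microarrays carrying double-stranded probes with 34-nt variable regions, incubated 1 h with ligand-free nuclear receptor dimers. Partner-specific antibodies detected binding, and scanned fluorescence was regression-normalized.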

[2] = test system: LXRa:RXRa (NR concentration 270 nM, RXRa partner concentration 90 nM)
Outline: as §1

[3] = test system: LXRa homodimer (NR concentration 270 nM)
Outline: as §1

[4] = test system: LXRb:RXRa (NR concentration 270 nM, RXRa partner concentration 90 nM)
Outline: as §1

[5] = test system: LXRb homodimer (NR concentration 270 nM)
Outline: as §1

[6] = test system: PPARa:RXRa (NR concentration 270 nM, RXRa partner concentration 90 nM)
Outline: as §1

[7] = test system: PPARg:RXRa (NR concentration 180 nM, RXRa partner concentration 90 nM)
Outline: as §1

[8] = test system: PPARg:RXRa 270nM:90nM, anti-RXR (NR concentration 270 nM, RXRa partner concentration 90 nM)
Outline: as §1

[9] = test system: PPARg:RXRa 30nM:10nM, anti-RXR (NR concentration 30 nM, RXRa partner concentration 10 nM)
Outline: as §1

[10] = test system: PPARg:RXRa 90nM:30nM, anti-RXR (NR concentration 90 nM, RXRa partner concentration 30 nM)
Outline: as §1

Row | Sequence | PBM binding z-score [1] | PBM binding z-score [2] | PBM binding z-score [3] | PBM binding z-score [4] | PBM binding z-score [5] | PBM binding z-score [6] | PBM binding z-score [7] | PBM binding z-score [8] | PBM binding z-score [9] | PBM binding z-score [10]
1 | ATATGTAGGTTGCATCCGGGTCATTCAGGCTATG | 1.21 | 1.43 | 0.122 | 1.29 | -0.0904 | 2.76 | 1.97 | 1.68 | 0.362 | 1.36
2 | GATACAGGGTTAAGGCCAGAGTACGCGTATTGAT | 1.24 | 0.758 | -0.124 | 0.741 | -0.621 | 2.23 | 1.45 | 1.5 | 0.167 | 0.884
3 | TCTGCTAGGTCAACGATGGTCAGCTATTCTGCTA | 3.16 | 2.62 | -0.457 | 1.39 | -0.158 | 3.15 | 2.42 | 2.96 | 2 | 2.29
4 | ACAGAAAGGTGATGAAGGTAACTCAGGCTATCAT | 0.335 | 0.618 | 0.115 | 0.477 | -0.456 | 1.51 | 1.02 | 1.12 | 0.27 | 0.787
5 | CGAACGAGGGCATGAGTTGATAGCTAATGCCGAT | 0.677 | 0.398 | -0.532 | 0.00979 | -0.952 | 1.51 | 1.53 | 1.5 | 0.214 | 0.782
6 | TTACCAAGGTGAAGGTCGTCGATCCCTCTGTAGA | 1.32 | 1.01 | -0.48 | 1.09 | -0.788 | 2.6 | 3.62 | 4.16 | 2.47 | 4.28
7 | CCTACAGGGCCATTCAGAGGTCATTGATCATATG | 3.14 | 4.65 | 6.45 | 3.82 | 0.447 | 3.5 | 0.853 | 1.79 | 0.168 | 0.721
8 | CCTGCTAGGTCATGGTCAGCTAGTCTACAGTATG | 3.74 | 2.28 | -0.0362 | 1.62 | -0.295 | 3.45 | 2.38 | 2.89 | 0.503 | 1.92
9 | ATCGAAAGGTCGAAGAGGTGAGTATACACCGTTT | 4.26 | 3.51 | -0.1 | 2.49 | 0.443 | 4.09 | 2.38 | 2.8 | 0.698 | 2.03
10 | ATCTCTAGGTAACCAACTTCAGTGAATGCCGAAC | 0.38 | 0.07 | 0.43 | 0.199 | 1.07 | 0.378 | 0.531 | 0.519 | 0.321 | 0.666
11 | CCGACTGGGGCAAGGTTTCCATAACGCACAGCCA | -0.141 | -0.322 | -0.44 | -0.321 | -0.889 | 0.606 | 2.28 | 2.75 | 0.608 | 1.97
12 | ACTTACGGGTCAACGATGTTATAGCACGCGTATA | 6.28 | 4.04 | 0.405 | 3.64 | 0.787 | 5.53 | 4.83 | 5.13 | 2.07 | 3.75
13 | GCTATTAGTTGAAAAGGCAACCGAATGATTCTCG | -0.25 | -0.013 | -0.222 | -0.163 | -0.383 | 0.216 | 0.532 | 1.07 | 0.168 | 0.651
14 | CAAACTTGGTCACGAAAGGTCAAAGTCGAATGAC | 5.56 | 6.11 | 5.72 | 5.74 | 2.04 | 5.22 | 4.84 | 5.24 | 2.75 | 4.59
15 | CGGCAAAGTTCAAGGTAACGTAACAGAAAGCAGC | 6.25 | 5.26 | 1.74 | 3.16 | -0.0277 | 4.47 | 3.94 | 4.6 | 1.59 | 3.43
16 | TCTTGGAGGACACGAAAGGTCAGAGCTCGACATC | 3.33 | 4.06 | 2.83 | 3.37 | 0.286 | 3.75 | 1.68 | 3.16 | 2.54 | 2.89
17 | GCTCGGAGGACAAGGTAAGAGCTTTGTCCGTAGA | -0.326 | -0.633 | -0.985 | -0.8 | -1.57 | -0.331 | -0.742 | -0.267 | -0.952 | -0.841
18 | CCTAGTTGGTCAAGGTGACACACGCTATAGGTAC | 0.697 | 0.276 | 0.273 | 0.592 | 0.0749 | 1.33 | 1.71 | 1.93 | 0.466 | 1.32
19 | AATACAGGGTCACTAGGCAAGAGTAGGTACGAAT | 6.39 | 4.96 | 0.866 | 3.82 | 1.1 | 5.59 | 7.09 | 5.74 | 3.03 | 4.6
20 | TCTTGTAGATCAACAGGACGTTAAGAAAGATCGA | 0.291 | 0.413 | -0.398 | 0.173 | -0.226 | 0.653 | 0.338 | 1.62 | 2.86 | 2.27
21 | TCTATTAGTTGAATAGGGCAACCGAAACAGCGGA | 0.393 | 0.654 | -0.213 | 0.664 | 0.0451 | 1.16 | 0.438 | 1.92 | 3.61 | 2.81
22 | TCATAGAGGTAATACAGGTGAAAGTCGGCATCTA | 0.717 | 1.43 | -0.283 | 0.754 | -0.377 | 1.85 | 0.997 | 1.86 | 3.1 | 2.46
23 | TAGCCTAGGTCATGGGCTAGTATACCACGCGAAC | 4.37 | 3.22 | -0.104 | 1.86 | -0.806 | 4.16 | 3.61 | 3.3 | 0.951 | 2.07
